# A selection: hits, their analogues and other compounds. The true share with any hit is near 2.3%.
# Tau fluor counter: counter-screen for tau fibril formation inhibitors; tau K18 P301L Alexa594 fluorescence, heparin fibrillization; Potency, µM (highest dose often 57.7 µM), without a hit: top-dose activity change, negative = decrease; hit rate 0.93% among 280,000; AID 1463; further: potency means the concentration at half of the fitted maximal effect; nearly all actives have a fitted effect of over 55% in size
#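 Human tau K18 P301L (15 uM unlabeled, 0.24 uM Alexa 594-labeled) in 100 mM sodium acetate pH 7 with 20 uM heparin, 6 hr at 37 C. ThT 30 uM added, 1 hr ambient; Alexa 594 FP and total fluorescence read at 555/632 nm.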
# Tau FP inhib: inhibitors of human tau fibril formation | P10636 | Potency, µM (doses to about 57.7 µM), inactives show top-dose activity, negative = inhibition, hits mostly inhibitors | hit rate 0.39% among 280,000 | K18 P301L tau heparin fibrillization, Alexa594 FP, 6 h | AID 1468; further: potency means the concentration at half of the fitted maximal effect; nearly all actives have a fitted effect of over 55% in size
#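 K18 P301L tau (15 uM unlabeled/0.24 uM Alexa 594-labeled, final) + compound + heparin 20 uM final; 100 mM NaOAc pH 7; 6 hr 37 C; ThT 30 uM final added, 1 hr RT; FP ex 555/em 632 nm.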
# Coupling enz: counter-screen for Giardia aldolase inhibitors: coupling enzyme system; coupling enzyme system counterscreen, AmpLite Red fluorescence; hit rate 0.67% among 290,000; activity change, negative = inhibition, % at 58.2 µM, hits read low; in the data active means activity change below about -30%
#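 Final compound at 57.5 uM, incubated 10 min at RT with coupling enzyme reagent (glyceraldehyde-3-phosphate), then 20 min with substrate and AmpLite Red detection. Fluorescence read at 525/598 nm; tests interference with the coupling assay, not aldolase inhibition.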
# Tau fibril ThT: tau fibrillization inhibition (ThT binding); P10636; recombinant tau K18 P301L (four-repeat tau fragment), heparin-induced fibrillization, ThT fluorescence; Potency, µM (top dose mostly 57.4 µM), for the others: top-dose activity, negative = inhibition, hits mostly inhibitors; hit rate 2.1% among 270,000; AID 1460; further: potency means the concentration at half of the fitted maximal effect; nearly all actives have a fitted effect of over 55% in size
#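 Heparin-induced fibrillization of the P301L-mutant K18 repeat-domain fragment of human tau was followed by ThT binding in quantitative high-throughput format.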
# USP1 inh: USP1/UAF1 (human) deubiquitinase inhibition; AID 743255; O94782; hit rate 0.23% among 390,000; recombinant USP1/UAF1, Ub-Rhodamine cleavage fluorescence; Potency, µM (series often up to 57.1 µM), for the others: at the highest dose activity change, negative = inhibition, actives largely listed as inhibitors; further: potency means the concentration at half of the fitted maximal effect; nearly all actives have a fitted effect of over 60% in size
# Target sequence (O94782 whole entry, looked up): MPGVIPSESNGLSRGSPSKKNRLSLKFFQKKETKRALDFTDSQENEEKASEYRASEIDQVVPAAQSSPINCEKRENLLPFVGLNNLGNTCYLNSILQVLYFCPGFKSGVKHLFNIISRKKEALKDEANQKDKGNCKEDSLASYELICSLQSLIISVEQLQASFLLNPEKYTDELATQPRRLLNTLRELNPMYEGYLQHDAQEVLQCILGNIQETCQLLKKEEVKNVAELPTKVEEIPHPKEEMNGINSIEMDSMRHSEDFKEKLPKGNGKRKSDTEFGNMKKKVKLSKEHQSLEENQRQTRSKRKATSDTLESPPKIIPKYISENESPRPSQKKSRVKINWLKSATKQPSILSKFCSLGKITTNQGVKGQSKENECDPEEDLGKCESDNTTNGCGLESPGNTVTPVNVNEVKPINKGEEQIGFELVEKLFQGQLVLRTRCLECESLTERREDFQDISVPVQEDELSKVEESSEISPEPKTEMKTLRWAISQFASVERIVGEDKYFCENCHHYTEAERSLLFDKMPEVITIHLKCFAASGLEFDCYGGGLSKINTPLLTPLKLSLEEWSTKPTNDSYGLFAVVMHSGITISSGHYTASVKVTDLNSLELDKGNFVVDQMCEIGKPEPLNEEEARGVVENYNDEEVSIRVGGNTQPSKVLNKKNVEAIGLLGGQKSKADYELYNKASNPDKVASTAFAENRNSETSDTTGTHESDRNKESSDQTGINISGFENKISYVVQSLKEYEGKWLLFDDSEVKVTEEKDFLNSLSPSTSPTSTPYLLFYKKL
#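 1 nM enzyme complex + cpd, 15 min RT; start with Ub-Rho 150nM final; kinetic fluorescence ex 480/em 540, 6 reads q60 s. Buffer 50mM HEPES pH 7.8, 0.5mM EDTA, 0.1 mg/ml BSA, 1mM TCEP, 0.01% Tween-20.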
# The depositor's hits bear a star; ? = inconclusive; . = not tested or not shown; [ ] = remark or other dose. Unless noted, the call rests on the fitted dose curve; in most records, active means well fitted curve in the direction sought with a large enough effect; inconclusive means small, poorly fitted or top-dose-only effect, or another doubt; inactive means no such curve, though single readings can be large; an effect the other way counts as inactive or inconclusive. On the % scale 0 is the no-effect control and ±100 the full control effect.
SMILES,Tau fluor counter,Tau FP inhib,Coupling enz,Tau fibril ThT,USP1 inh
Cc1ccc2[nH]c3nc(N/N=C/c4cccc(O)c4)nnc3c2c1,.,.,-4,.,-14%
CCOc1ccc(NS(=O)(=O)c2ccc3[nH]cc(C(=O)NCCc4ccccc4)c(=O)c3c2)cc1,-9%,?,.,2%,-24%
Cc1[nH][nH]c(=O)c1C(c1ccc(-c2ccc(C(=O)O)cc2)o1)c1c(C)[nH][nH]c1=O,-15%,?,-63*,11µM*,?
CCOc1ccccc1CNC(=O)CN1C(=O)C2CCCCN2c2ccc(C(=O)N(C)C)cc21 (centres undefined),1%,4%,.,3%,-3%
Cc1ccc(C(=O)Nc2cccc([N+](=O)[O-])c2)cc1S(=O)(=O)Nc1ccc(C(=O)O)cc1,-18%,-1%,2,-16%,-5%
CCOC(=O)C1CCN(C(=O)Cn2c(=O)oc3cc(S(=O)(=O)N4CCC(C)CC4)ccc32)CC1,-2%,-1%,.,5%,-7%
COc1ccc(-c2cnnc(N/N=C/c3ccc(O)c(O)c3)n2)cc1,?,?,-2,2.5µM*,-18%
Nc1ccc(N)c(C(=O)O)c1,?,?,-34*,14µM*,20µM*
O=C(O)c1ccc(N=NNc2cccc([N+](=O)[O-])c2)cc1,-9%,6%,8,?,-16%
COc1ccc(-c2cc(=O)n(-c3ccc([N+](=O)[O-])cc3)[nH]2)cc1,?,1%,0,11µM*,-14%
Nc1ccc2nn(-c3ccccc3)nc2c1,?,-2%,-5,?,?
COc1cc(O)c(C(=O)c2ccccc2)cc1O,13µM*[quencher],14µM*,-47*,7.9µM*,.
CC1(OC(=O)C2CCCC2)C(=O)C=C2C=C(c3ccsc3)OC=C2C1=O (centres undefined),?,?,-11,16µM*,?
Cc1ccc(C(=O)Nc2ccc3c(c2)n(C)c(=O)c(=O)n3C)cc1,-9%,3%,.,?,-15%
Cc1ccc(NC(=O)c2sc3ccccc3c2Cl)cc1,-8%,?,.,?,12%
COc1cccc(N=Nc2c(N)[nH]n3c(=O)c4c(nc23)CCCC4)c1,?,3%,-2,1.4µM*,-10%
COc1ccc(-c2ccc(-c3cc(=O)oc4cc(OC)c(OC)c(OC)c34)cc2)cc1OC,-20%,10%,0,-14%,-5%
O=[N+]([O-])c1ccccc1/C=C/c1ccc2ccccc2n1,.,.,4,.,-26%
CC(=O)NN1C(=O)/C(=C\c2ccccc2)SC1=S,-12%,-8%,.,-9%,-11%
COc1ccc(NC(=O)c2cc3cccc(OC)c3oc2=Nc2ccc(C(=O)O)cc2)cc1OC,?,?,0,14µM*,-20%
Cc1cc(C)cc(-n2c(C)cc(C(=O)C(=O)Nc3nnc(C)s3)c2C)c1,-1%,12%,.,-8%,-8%
CCCCN(Cc1ccccc1)S(=O)(=O)c1cc(Br)cc2c1N(C(=O)C1CC1)CC2,-21%,-2%,.,-9%,-20%
Cc1n[nH]c(C)c1Sc1ccccc1N=Cc1cc(Cl)cc([N+](=O)[O-])c1O,-16%,1%,-7,10µM*,-27%
CC(=O)Nc1ccc(S(=O)(=O)Oc2ccc3c(c2)C(C)=CC(C)(C)N3)cc1,14µM*[quencher],?,-4,?,.
O=c1c(CCc2ccccc2)nc2cnc(N3CCNCC3)nc2n1C1CC1,.,.,2,.,.
SMILES,Tau fluor counter,Tau FP inhib,Coupling enz,Tau fibril ThT,USP1 inh
Cc1ccccc1NC(=S)Nc1ccc2cn[nH]c2c1,-12%,-6%,-5,?,-22%
COc1cccc(C2CC(=O)N3CN(c4cccc(Cl)c4C)CSC3=C2C#N)c1OC (centres undefined),?,32µM*,-14,28µM*,-20%
O=S(=O)(c1ccc(Cl)cc1)c1nnn2c1nc(NCc1ccc3c(c1)OCO3)c1sccc12,-14%,-19%,.,-2%,-13%
CCOC(=O)c1c(-c2ccc(C)s2)csc1N,7%,1%,-41*,9%,-6%
CCOC(=O)c1nc2sc(C)c(C)c2c(=O)[nH]1,9%,0%,1,1%,-15%
O=C(NCCc1ccccc1)c1ccc2nc(-c3ccco3)c(-c3ccco3)nc2c1,?,?,-37*,7.1µM*,-16%
COC(=O)CCC(=O)OC1(C)C(=O)C2=CN(Cc3ccc4c(c3)OCO4)C(c3ccc(OC)cc3)=CC2=C(Br)C1=O (centres undefined),3%[11.6 µM],2%[11.6 µM],-3,2%[11.5 µM],-18%
Cc1ccc(S(=O)(=O)N(C(=O)c2ccncc2)c2ccc(OC(=O)c3ccncc3)c3ccccc23)cc1,?,?,-8,25µM*,-5%
CCCOC(=O)c1ccc(Oc2cn[nH]c2-c2ccc(OCC)cc2O)cc1,8.9µM*[quencher],?,-5,-8%,?
CCN1CCN(c2cc(C)c3cc(NC(=O)/C=C/c4ccc(OCCC(C)C)cc4)ccc3n2)CC1,?,5%,.,7.1µM*,10%
Cc1[nH]c2c(C)cccc2c1CCNC(=O)c1cc2ccccc2oc1=O,?,-5%,.,-18%,-30%
CCCCOCCCNC(=S)Nc1ccc(S(=O)(=O)N2CCOCC2)cc1,-20%,?,5,-1%,2%
Oc1ccc(NCc2ccc(OCc3ccccc3Cl)cc2)cc1,7.9µM*[quencher],?,.,14µM*,32µM*
COc1cccc(C2C3=C(N=c4s/c(=C\c5cccc(O)c5)c(=O)n42)c2ccccc2CC3)c1OC (centres undefined),?,22µM*,2,?,-15%
CCOc1ccc(S(=O)(=O)Nc2ccc3oc(C)c(C(=O)OCCOC)c3c2)cc1,-30%,2%,.,-12%,?
N#Cc1cc2ccccc2nc1SCc1ccccn1,-28%,-7%,2,16µM*,-5%
O=C(/C=C/c1cccc(C(F)(F)F)c1)NNC(=O)c1ccncc1,.,.,.,.,-4%
Cc1ccc[n+](CC(=O)Nc2ccc([N+](=O)[O-])cc2)c1,.,.,1,.,2%
COc1ccc(OC)c(C2CC(=O)N3CN(c4cccc(Cl)c4)CSC3=C2C#N)c1 (centres undefined),?,?,-6,28µM*,?
O=C(N/N=C\c1cccc([N+](=O)[O-])c1O)C1COc2ccccc2O1 (centres undefined),-13%,10%,0,7.9µM*,0%
COc1cccc(N/N=C/c2cccc(Br)c2O)c1,18µM*[quencher],0%,3,18µM*,-5%
CC1=C(CC(=O)c2ccccc2)C(=O)c2ccccc2C1=O,?,-12%,-36*,?,-23%
NC(=S)N1OC[C@@H]2COc3ccc4ccccc4c3[C@@H]21,4%,4%,0,6%,-26%
Cc1cnc(CNc2nc(-c3ccc(C(=O)N(C)C)cc3)nc3ccccc23)cn1,-7%,-9%,-7,-2%,.

# Screening data as filed in PubChem.
